# Inconclusive results are not listed. Active and inactive are the calls of the source. Rule for the calls: active = hit-call score of the fitted dose curve at least 0.9, where 1 is the maximum; inconclusive = response in the unintended direction; inactive = score below 0.9.
# Assays:
# PGR (gene 5241) = PGR (gene 5241) (UniProt P06401); experiment: NVS_NR_hPR: NovaScreen (NVS) Nuclear Receptor Binding Assay for human Progestron Receptor (PR) (AID 2283360);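 note: active means loss of bound radioligand signal versus DMSO baseline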
# Summary of the method: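 Cell-free radioligand binding using receptor protein extracted from T47D cells, read by scintillation counting 18 hours after dosing. Loss of signal relative to DMSO baseline indicates displacement; primary screen single concentration 25 uM in duplicate, actives followed in concentration series.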
# [1] = molecular target: Estrogen receptor (Homo sapiens) + Estrogen receptor beta (Homo sapiens) (UniProt P03372+Q92731); experiment: OT_ER_ERaERb_1440: Odyssey Thera (OT) 24-hour HEK293T Protein-Complementation Assay for Estrogen Receptor-alpha/-beta Homodimer (AID 2283356);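 note: heteromer of ER alpha and ER beta binding domains; hits raise reporter fluorescence and both agonists and antagonists give an increase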
# Summary of the method: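 Stable HEK293T PCA line, ERα LBD 310-547 + ERβ LBD 263-489 fused to reporter fragments; 24 h treatment; fluorescence read by laser scanning cytometry; positive fitting direction relative to DMSO.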
# [2] = molecular target: Estrogen receptor beta (Homo sapiens) (UniProt Q92731); experiment: OT_ER_ERbERb_0480: Odyssey Thera (OT) 8-hour HEK293T Protein-Complementation Assay for Estrogen Receptor-beta/-beta Homodimer (AID 2283357);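 note: active means signal gain over DMSO baseline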
# Summary of the method: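 Fluorescence intensity, nuclear for agonists and nuclear plus cytoplasmic for antagonists, was quantified by laser scanning cytometry versus vehicle after 8 h treatment. The cells were HEK293T stably carrying ER beta LBD fragment-complementation partners.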
# [3] = molecular target: Retinoic acid receptor alpha (Homo sapiens) (UniProt P10276); experiment: NVS_NR_hRAR_Antagonist: NovaScreen (NVS) Nuclear Receptor Binding Assay for human Retinoic Acid Alpha Receptor Antagonism (RAR) (AID 2283358)
# Summary of the method: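 Cell-free TR-FRET binding assay with extracted human RARalpha in antagonist mode, read 2 h after dosing. Loss of signal was fitted relative to DMSO; the primary screen used 25 uM in duplicate, with concentration series on follow-up.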
# [4] = molecular target: human Peroxisome Proliferator-activated Receptor alpha (PPARa), PPARA (gene 5465) (UniProt Q07869); experiment: NVS_NR_hPPARa: NovaScreen (NVS) Nuclear Receptor Binding Assay for human Peroxisome Proliferator-activated Receptor alpha (PPARa) (AID 2283359);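 note: activity means loss of TR-FRET signal versus DMSO baseline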
# Experimental: NVS_NR_hPPARa is a biochemical, single-readout assay that uses extracted gene-proteins in a cell-free assay. Measurements were taken 1 hour after chemical dosing in a 384-well plate.NVS_NR_hPPARa is one of one assay component(s) measured or calculated from the NVS_NR_hPPARa assay. It is designed to make measurements of fluorescent resonance energy transfer, a form of binding reporter, as detected with fluorescent resonance energy transfer signals by Time-Resolved Fluorescence Resonance Energy Transfer (TR-FRET) technology.Data from the assay component NVS_NR_hPPARa was analyzed into 1 assay endpoint. This assay endpoint, NVS_NR_hPPARa, was analyzed in the positive analysis fitting direction relative to DMSO as the negative control and baseline of activity. Using a type of binding reporter, loss-of-signal activity can be used to understand changes in the binding as they relate to the gene PPARA. Furthermore, this assay endpoint can be referred to as a primary readout, because the performed assay has only produced 1 assay endpoint. To generalize the intended target to other relatable targets, this assay endpoint is annotated to the nuclear receptor intended target family, where the subfamily is non-steroidal.
# Binding assays used specific radioligands (tritiated, iodinated) with non-radioactive competitive displacement ligands in agonist or antagonist protocols (as indicated) and various reference compounds and inhibitors to titrate specific binding to receptors and transporters. Most enzyme assays (CYPs, kinases, phosphatases, proteases, HDACs) used recombinant protein and specific substrates (fluorescence mostly, some colorimetric and radioactive) and inhibitors, followed by a biochemical separation of substrate and product. All assays for the biochemical HTS were initially run in duplicate at a single concentration (10 uM for CYP450 assays and 25 uM for all others). […] Each assay was run with positive and negative controls, and concurrent controls on every plate. […]
# [5] = molecular target: Glucocorticoid receptor (Homo sapiens) (UniProt P04150); experiment: NVS_NR_hGR: NovaScreen (NVS) Nuclear Receptor Binding Assay for human Glucocorticoid Receptor (GR) (AID 2283363);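 for AC50: activity is loss of specific radioligand binding signal relative to DMSO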
# Summary of the method: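 Cell-free radioligand displacement assay on extracted human GR, read 16 h after dosing by filter-based scintillation counting. Screened in duplicate at 25 uM, then concentration series for actives; loss of signal versus DMSO baseline.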
# [6] = molecular target: Nuclear receptor subfamily 1 group I member 2 (Homo sapiens) (UniProt O75469); experiment: NVS_NR_hPXR: NovaScreen (NVS) Nuclear Receptor Binding Assay for human Pregnane X Receptor (PXR) (AID 2283365);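 note: a drop in FRET signal versus DMSO baseline means the compound binds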
# Summary of the method: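 Human PXR protein, cell-free; compound added, incubated 2 h, TR-FRET read. Signal decrease vs DMSO = binding. Screened 25 uM duplicate, actives re-run as dilution series.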
# [7] = molecular target: Androgen Receptor/SRC-1 Co-activator, AR (gene 367) (UniProt P10275); experiment: OT_AR_ARSRC1_0480: Odyssey Thera (OT) 8-hour HEK293T Protein-Complementation Assay for Androgen Receptor/SRC-1 Co-activator (AID 2283354);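 note: hits raise the complementation signal above DMSO so AC50 marks enhancers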
# Summary of the method: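 HEK293T cells stably expressing AR and SRC-1 fused to Venus YFP fragments, imaged 8 h after dosing. Complementation fluorescence scored as nuclear/cytoplasmic ratio at 488 nm in at least 400 cells per image; gain fitted versus DMSO.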
# [8] = molecular target: rat Mineralocorticoid Receptor (MR), Nr3c2 (gene 25672) (UniProt P22199); experiment: NVS_NR_rMR: NovaScreen (NVS) Nuclear Receptor Binding Assay for rat Mineralocorticoid Receptor (MR) (AID 2283355)
# Summary of the method: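 Cell-free radioligand binding to mineralocorticoid receptor from adrenalectomized rat brain supernatant, scintillation counting after 24 h. Primary screen in duplicate at 25 uM; actives retested in concentration series. Loss of specific binding versus DMSO.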
# [9] = molecular target: human Thyroid Receptor Alpha (TRa), THRA (gene 7067) (UniProt P10827); experiment: NVS_NR_hTRa_Antagonist: NovaScreen (NVS) Nuclear Receptor Binding Assay for human Thyroid Receptor Alpha Antagonism (TRa) (AID 2283362)
# Summary of the method: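 Extracted protein, cell-free; 1 h incubation after dosing; AlphaLISA chemiluminescence binding readout. DMSO = baseline/neg ctrl; signal loss = activity. Primary: duplicate, 25 uM; secondary: conc. series on actives.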
# Chain of Estrogen receptor beta (Homo sapiens) (Q92731 whole entry, looked up, the tested form may be a part): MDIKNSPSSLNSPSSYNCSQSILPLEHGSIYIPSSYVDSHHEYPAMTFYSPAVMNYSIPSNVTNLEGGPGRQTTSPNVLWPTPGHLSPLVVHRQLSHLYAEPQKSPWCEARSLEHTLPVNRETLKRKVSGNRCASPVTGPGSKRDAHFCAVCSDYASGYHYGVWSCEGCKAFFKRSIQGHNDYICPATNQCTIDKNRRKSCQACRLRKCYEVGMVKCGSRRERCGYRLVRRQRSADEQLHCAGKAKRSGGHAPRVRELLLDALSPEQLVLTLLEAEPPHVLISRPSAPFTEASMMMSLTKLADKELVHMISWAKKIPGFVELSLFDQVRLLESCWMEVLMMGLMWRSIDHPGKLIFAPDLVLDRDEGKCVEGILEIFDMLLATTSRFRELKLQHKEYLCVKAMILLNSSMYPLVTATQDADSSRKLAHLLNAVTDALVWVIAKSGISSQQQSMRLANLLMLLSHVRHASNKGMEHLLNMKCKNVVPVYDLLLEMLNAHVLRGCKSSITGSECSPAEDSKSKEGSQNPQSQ
# Chain of Nuclear receptor subfamily 1 group I member 2 (Homo sapiens) (O75469 whole entry, looked up): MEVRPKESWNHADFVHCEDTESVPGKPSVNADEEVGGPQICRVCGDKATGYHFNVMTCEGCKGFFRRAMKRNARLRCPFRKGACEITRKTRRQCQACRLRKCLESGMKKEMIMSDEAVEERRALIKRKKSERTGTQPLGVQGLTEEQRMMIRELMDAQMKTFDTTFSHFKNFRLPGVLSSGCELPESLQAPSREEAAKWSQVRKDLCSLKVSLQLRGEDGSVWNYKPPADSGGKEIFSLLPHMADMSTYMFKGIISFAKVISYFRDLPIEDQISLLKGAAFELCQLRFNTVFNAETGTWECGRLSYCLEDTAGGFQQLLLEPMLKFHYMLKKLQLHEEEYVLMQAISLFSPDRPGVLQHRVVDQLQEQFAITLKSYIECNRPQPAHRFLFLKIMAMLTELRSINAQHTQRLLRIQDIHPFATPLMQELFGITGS
# Chain of PGR (gene 5241) (P06401 whole entry, looked up): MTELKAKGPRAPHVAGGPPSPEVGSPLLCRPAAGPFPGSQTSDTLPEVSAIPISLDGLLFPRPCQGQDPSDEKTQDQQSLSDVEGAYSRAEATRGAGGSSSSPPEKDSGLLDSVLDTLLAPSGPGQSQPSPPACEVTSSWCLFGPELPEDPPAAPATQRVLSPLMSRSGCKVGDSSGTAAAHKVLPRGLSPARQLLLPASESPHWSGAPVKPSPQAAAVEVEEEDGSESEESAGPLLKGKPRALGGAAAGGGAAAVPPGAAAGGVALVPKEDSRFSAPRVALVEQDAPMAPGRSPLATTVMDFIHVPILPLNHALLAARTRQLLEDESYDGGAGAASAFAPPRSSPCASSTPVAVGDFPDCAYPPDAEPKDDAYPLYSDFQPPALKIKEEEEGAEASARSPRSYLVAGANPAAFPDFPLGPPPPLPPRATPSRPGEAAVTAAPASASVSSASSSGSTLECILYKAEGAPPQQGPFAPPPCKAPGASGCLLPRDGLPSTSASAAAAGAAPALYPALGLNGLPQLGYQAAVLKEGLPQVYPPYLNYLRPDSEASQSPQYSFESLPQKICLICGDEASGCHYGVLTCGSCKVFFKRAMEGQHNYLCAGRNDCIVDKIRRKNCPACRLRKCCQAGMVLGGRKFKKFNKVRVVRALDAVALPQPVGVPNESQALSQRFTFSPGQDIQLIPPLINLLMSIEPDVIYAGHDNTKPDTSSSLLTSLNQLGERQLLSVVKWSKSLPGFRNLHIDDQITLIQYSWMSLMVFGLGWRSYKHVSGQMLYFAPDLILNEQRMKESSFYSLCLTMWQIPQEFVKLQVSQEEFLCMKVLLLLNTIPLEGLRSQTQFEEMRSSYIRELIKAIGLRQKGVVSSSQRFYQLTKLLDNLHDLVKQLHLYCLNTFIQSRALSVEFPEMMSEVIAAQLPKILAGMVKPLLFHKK
# Chain of human Peroxisome Proliferator-activated Receptor alpha (PPARa), PPARA (gene 5465) (Q07869 whole entry, looked up): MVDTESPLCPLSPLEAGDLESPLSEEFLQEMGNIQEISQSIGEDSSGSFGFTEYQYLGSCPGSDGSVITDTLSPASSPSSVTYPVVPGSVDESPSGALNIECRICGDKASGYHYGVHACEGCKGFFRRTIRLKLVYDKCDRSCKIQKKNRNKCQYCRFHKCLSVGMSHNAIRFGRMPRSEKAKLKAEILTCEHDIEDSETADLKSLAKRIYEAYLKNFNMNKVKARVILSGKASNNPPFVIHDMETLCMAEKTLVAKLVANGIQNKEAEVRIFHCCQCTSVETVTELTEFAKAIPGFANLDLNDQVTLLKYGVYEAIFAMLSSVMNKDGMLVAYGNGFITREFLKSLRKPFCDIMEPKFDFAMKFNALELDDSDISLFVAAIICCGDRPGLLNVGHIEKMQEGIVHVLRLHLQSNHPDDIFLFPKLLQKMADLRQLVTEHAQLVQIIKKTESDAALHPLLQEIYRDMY
# Chain of Glucocorticoid receptor (Homo sapiens) (P04150 whole entry, looked up): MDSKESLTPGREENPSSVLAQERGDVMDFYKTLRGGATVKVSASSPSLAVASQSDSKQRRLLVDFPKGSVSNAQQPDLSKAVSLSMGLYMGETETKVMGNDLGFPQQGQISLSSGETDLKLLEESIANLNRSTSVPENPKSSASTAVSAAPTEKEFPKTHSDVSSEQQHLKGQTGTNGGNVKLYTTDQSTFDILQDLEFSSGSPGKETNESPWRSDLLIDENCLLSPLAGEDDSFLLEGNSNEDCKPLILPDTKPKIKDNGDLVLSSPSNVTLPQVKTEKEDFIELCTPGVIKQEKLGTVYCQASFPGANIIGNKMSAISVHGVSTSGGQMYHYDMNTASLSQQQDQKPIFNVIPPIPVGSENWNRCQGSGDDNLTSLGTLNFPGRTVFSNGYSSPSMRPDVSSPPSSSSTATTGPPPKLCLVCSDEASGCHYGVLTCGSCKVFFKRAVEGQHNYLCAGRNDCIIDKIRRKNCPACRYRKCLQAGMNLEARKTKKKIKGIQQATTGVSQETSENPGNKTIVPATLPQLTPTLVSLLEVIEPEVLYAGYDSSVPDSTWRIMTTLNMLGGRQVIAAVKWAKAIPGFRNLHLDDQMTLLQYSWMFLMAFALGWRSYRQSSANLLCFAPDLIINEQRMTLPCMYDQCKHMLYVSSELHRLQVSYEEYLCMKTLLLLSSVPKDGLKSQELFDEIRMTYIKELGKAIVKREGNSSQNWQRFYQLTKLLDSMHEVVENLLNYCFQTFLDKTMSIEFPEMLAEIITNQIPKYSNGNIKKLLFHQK
# Chain of Estrogen receptor (Homo sapiens) + Estrogen receptor beta (Homo sapiens) (P03372 whole entry, looked up, the tested form may be a part): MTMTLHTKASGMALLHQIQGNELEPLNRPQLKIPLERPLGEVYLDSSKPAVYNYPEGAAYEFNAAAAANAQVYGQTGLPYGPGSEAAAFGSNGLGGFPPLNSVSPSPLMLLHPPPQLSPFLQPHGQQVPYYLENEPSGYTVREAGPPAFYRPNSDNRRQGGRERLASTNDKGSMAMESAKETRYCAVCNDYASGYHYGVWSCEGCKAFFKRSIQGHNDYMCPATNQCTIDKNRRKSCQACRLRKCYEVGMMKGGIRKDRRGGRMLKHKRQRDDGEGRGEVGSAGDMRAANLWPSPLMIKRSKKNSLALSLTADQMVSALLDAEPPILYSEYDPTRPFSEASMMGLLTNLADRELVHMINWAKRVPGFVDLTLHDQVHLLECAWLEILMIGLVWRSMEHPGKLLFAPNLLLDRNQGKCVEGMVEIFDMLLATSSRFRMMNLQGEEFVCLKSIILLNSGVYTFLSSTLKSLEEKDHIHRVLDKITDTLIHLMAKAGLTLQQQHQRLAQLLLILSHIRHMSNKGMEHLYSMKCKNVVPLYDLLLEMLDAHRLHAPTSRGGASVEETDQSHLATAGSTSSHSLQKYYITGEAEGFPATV
# Chain of Estrogen receptor (Homo sapiens) + Estrogen receptor beta (Homo sapiens) (Q92731 whole entry, looked up, the tested form may be a part): as the sequence (Q92731 whole entry, looked up, the tested form may be a part) above
# Chain of Androgen Receptor/SRC-1 Co-activator, AR (gene 367) (P10275 whole entry, looked up, the tested form may be a part): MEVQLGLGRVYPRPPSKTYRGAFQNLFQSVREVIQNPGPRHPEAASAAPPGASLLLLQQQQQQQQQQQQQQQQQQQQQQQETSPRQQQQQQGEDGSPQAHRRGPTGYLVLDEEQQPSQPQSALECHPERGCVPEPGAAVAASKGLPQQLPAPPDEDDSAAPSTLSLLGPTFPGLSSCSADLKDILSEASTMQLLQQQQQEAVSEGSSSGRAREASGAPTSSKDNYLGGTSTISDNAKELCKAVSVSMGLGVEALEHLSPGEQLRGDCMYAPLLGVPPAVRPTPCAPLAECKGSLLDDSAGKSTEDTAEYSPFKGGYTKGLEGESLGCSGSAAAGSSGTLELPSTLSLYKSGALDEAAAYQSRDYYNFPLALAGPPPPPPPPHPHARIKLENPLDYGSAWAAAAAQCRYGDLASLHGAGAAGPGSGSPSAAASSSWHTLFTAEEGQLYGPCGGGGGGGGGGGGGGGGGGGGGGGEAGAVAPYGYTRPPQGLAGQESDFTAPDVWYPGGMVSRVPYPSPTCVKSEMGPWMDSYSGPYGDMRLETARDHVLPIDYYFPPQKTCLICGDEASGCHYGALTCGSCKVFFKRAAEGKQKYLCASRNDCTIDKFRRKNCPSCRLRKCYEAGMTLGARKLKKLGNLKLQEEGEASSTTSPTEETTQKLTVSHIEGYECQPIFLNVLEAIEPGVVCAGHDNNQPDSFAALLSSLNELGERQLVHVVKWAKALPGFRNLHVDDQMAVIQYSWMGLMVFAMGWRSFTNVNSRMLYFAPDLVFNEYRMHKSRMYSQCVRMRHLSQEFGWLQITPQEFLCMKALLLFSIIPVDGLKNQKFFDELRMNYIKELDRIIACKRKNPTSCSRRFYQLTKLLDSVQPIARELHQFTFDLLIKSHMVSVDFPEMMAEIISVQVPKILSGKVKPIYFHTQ
compound,measurement,setting,value
Nc1ccc(Oc2cccc(Oc3ccc(N)cc3)c2)cc1,outcome,PGR (gene 5241),inactive
CC(Cc1ccc(O)c(O)c1)C(C)Cc1ccc(O)c(O)c1 (configuration not stated),AC50,[1],11.9 µM (active)
same,AC50,[2],11.9 µM (active)
same,AC50,[3],11.7 µM (active)
same,AC50,[4],4.6 µM (active)
same,AC50,[5],1.79 µM (active)
same,AC50,[6],5.16 µM (active)
CN(C)Cc1ccccc1O,outcome,[7],inactive
same,outcome,[1],inactive
same,outcome,[2],inactive
CC/C=C\CCOC(C)=O,outcome,[1],inactive
same,outcome,[2],inactive
[Co],outcome,[7],inactive
same,outcome,[1],inactive
same,outcome,[2],inactive
O=C(OCCOCCOCCOC(=O)c1ccccc1)c1ccccc1,outcome,[1],inactive
same,outcome,[6],inactive
CCCCC(CC)COP(=O)(O)OCC(CC)CCCC (configuration not stated),outcome,[4],inactive
same,AC50,[5],8.04 µM (active)
same,outcome,[6],inactive
C1COCCN1,outcome,[1],inactive
same,outcome,[2],inactive
O=S(=O)(O)c1ccc2ccccc2c1,outcome,[6],inactive
CCCCOc1ccc(N)cc1,AC50,[1],68.7 µM (active)
same,outcome,[2],inactive
CCN(Cc1cccc(S(=O)(=O)O)c1)c1ccc(C(=C2C=CC(=[N+](CC)Cc3cccc(S(=O)(=O)O)c3)C=C2)c2ccc(O)cc2S(=O)(=O)[O-])cc1,outcome,[1],inactive
same,outcome,[2],inactive
same,AC50,[3],7.39 µM (active)
same,AC50,[5],11.5 µM (active)
same,AC50,[6],2.41 µM (active)
CCCCCCOC(=O)c1ccccc1,outcome,[1],inactive
same,outcome,[2],inactive
CCCCNc1ccccc1,outcome,PGR (gene 5241),inactive
Cc1cc(C)cc(O)c1,outcome,[1],inactive
same,outcome,[2],inactive
same,outcome,[5],inactive
CNC(=S)NC,outcome,[7],inactive
same,outcome,[4],inactive
same,outcome,[5],inactive
same,outcome,[6],inactive
Cc1ccc(S(=O)(=O)NCl)cc1,outcome,[1],inactive
same,outcome,[2],inactive
same,outcome,[6],inactive
C#C[C@]1(O)CC[C@H]2[C@@H]3CCc4cc(OC)ccc4[C@H]3CC[C@@]21C,outcome,[8],inactive
same,outcome,PGR (gene 5241),inactive
same,outcome,[5],inactive
CC(CCl)OP(=O)(OC(C)CCl)OC(C)CCl (configuration not stated),outcome,[1],inactive
same,outcome,[2],inactive
same,AC50,[6],4.35 µM (active)
COC(=O)C1CCC(C(=O)OC)CC1 (configuration not stated),outcome,[1],inactive
same,outcome,[2],inactive
same,outcome,[6],inactive
CCCCCCC(C)OC(=O)CCCCC(=O)OC(C)CCCCCC (configuration not stated),outcome,[7],inactive
same,outcome,[1],inactive
same,outcome,[2],inactive
same,outcome,[9],inactive
CCCCCCOC(=O)c1ccccc1O,outcome,[7],inactive
same,outcome,[1],inactive
same,outcome,[2],inactive
same,outcome,[6],inactive
C(=C(c1ccccc1)c1ccccc1)c1ccccc1,AC50,[1],29.3 µM (active)
same,AC50,[2],1.49 µM (active)

# From PubChem BioAssay (EPA / NIEHS)
